PubChem BioAssay (NCATS)
A number with no mark means an inactive call. Results filed as inconclusive are left out. The source made the active and inactive calls. Unless noted, calls follow the shape of the dose curve; as a rule, active = well fitted curve in either direction with a large enough effect (not every such curve was filed as active); inconclusive = small, poorly fitted or top-dose-only effect, or another doubt; inactive = flat fitted curve, though single readings scatter.

Key:
[1] = Stat Signaling Pathway (AID 446); conditions: ME-180 SIE beta-lactamase reporter, IL-6 stimulated, 5 h; at 17.2 µM (top of the series) unless noted;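 also: ME-180 cervical cancer cells given 40 pM IL-6 alongside compound; SIE-controlled beta-lactamase reporter measured as 460/530 nm FRET emission ratio; % is scaled to controls: 0 for no effect and ±100 for the full control effect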
Outline: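 Overnight-plated ME-180 cells bearing a STAT Inducible Element beta-lactamase reporter; 5 h co-exposure to compound and 40 pM IL-6; values normalized to 300 pM IL-6 and 125 nM JAK inhibitor controls.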

[2] = biological target: Glucocorticoid receptor (Homo sapiens) (UniProt P04150); assay: GR-GFP Redistribution (AID 450;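 active = compounds whose dose series gives a full or clear partial fitted curve of increased nuclear translocation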; also: potency is read from the fitted curve at half-maximal effect)
[3] = NFAT Signaling Pathway (AID 444); conditions: Jurkat NFAT-bla M1, carbachol, beta-lactamase ratio, 5 h; at 17.2 µM (top of the series) unless noted;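 also: carbachol stimulus at about its EC50 of 1 µM final; % is scaled to controls: 0 for no effect and ±100 for the full control effect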
Outline: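 Read-out: CCF4 FRET ratio (460 nm/530 nm) after 1 h RT dye loading, used for %activity and AC50 from titration series. Cells: Jurkat NFAT-β-lactamase/M1 line, treated with compound plus 1 uM carbachol for 5 h, 37 °C.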

[4] = qHTS Assay for Identification of Small Molecule Agonists for Hypoxia Response Element Signaling Pathway (AID 914; active = well fitted activation curve with a large enough effect in the signal ratio, with a control signal flat, not every such curve was filed as active; the % refers to the signal ratio; also: % of control where 0% means no effect); conditions: ME-180 (cervical carcinoma) HRE-bla reporter, beta-lactamase ratio, CoCl2, 17 h; activation: active compounds read high
Outline: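 AC50 values come from titration-series %Activity, taken as the 460/530nm ratio of CCF4 fluorescence (excitation 405nm). CellSensor HRE-bla ME-180 cells were treated 17 hours at 37 C with compound plus an EC50 level of CoCl2.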

Sequence of Glucocorticoid receptor (Homo sapiens) (P04150 whole entry, looked up): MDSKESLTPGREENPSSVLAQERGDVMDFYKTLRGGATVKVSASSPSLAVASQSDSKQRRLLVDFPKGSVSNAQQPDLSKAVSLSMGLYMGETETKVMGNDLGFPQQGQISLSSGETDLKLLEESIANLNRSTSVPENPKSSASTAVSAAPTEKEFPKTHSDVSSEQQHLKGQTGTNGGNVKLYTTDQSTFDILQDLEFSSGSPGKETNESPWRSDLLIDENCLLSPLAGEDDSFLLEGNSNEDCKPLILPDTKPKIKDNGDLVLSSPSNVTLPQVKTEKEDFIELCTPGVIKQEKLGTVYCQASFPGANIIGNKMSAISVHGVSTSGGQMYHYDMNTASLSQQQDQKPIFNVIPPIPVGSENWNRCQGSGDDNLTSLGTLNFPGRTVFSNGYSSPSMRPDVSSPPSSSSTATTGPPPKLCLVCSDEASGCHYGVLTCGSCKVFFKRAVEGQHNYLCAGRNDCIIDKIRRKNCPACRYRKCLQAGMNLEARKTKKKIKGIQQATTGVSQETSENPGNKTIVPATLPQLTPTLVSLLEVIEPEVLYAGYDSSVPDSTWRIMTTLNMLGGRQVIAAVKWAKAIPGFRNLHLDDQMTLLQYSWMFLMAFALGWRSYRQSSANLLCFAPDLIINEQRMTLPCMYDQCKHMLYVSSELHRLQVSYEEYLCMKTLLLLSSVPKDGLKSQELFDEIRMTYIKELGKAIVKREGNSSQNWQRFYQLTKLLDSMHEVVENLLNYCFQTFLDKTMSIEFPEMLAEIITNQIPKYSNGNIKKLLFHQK

Work on `Clc1ccc(-n2ncc3c(NCc4ccccn4)ncnc32)cc1` yielded an activity, negative = inhibition [1] of -20.2%.
In the case of `CN(C)c1nc(OCCNC(=O)Nc2ccccc2)nc(N(C)C)n1`, the activity, negative = inhibition [1] was -7.19% and the Potency [2] was > 20.6 µM.
For `CCOC(=O)CSc1nnc(C)c(=O)[nH]1`, the activity change, negative = inhibition [3] was -0.387%, the activity, negative = inhibition [1] was -1.23% and the Potency [2] was > 20.6 µM. For the same compound, the activation [4] was -0.909%.
In the case of `C#CCSC1=C(C#N)C(c2cccs2)C(C(=O)OCC)=C(C)N1` (stereo unspecified), the activity change, negative = inhibition [3] was -26.3% and the Potency [2] was > 20.6 µM.
With `Cc1c(NC(=O)c2coc(=O)c(Br)c2)c(=O)n(-c2ccccc2)n1C` the activity change, negative = inhibition [3] was -128% (active) and the Potency [2] was > 20.6 µM.
For `Cc1ccc(NC(=O)CSC2=C(C#N)C(c3ccc4c(c3)OCO4)CC(=O)N2)cc1C` (stereo unspecified), the activity change, negative = inhibition [3] was -0.339% and the Potency [2] was > 20.6 µM.
In the case of `COc1cccc(OCCN2CCN(c3ncnc4c3cnn4-c3ccccc3)CC2)c1`, the activity change, negative = inhibition [3] was -29.6% and the Potency [2] was > 20.6 µM.
In the case of `OC1(C2(O)CC(c3ccccc3)ON2)CCCCC1` (stereo unspecified), the activity change, negative = inhibition [3] was -7.93%, the activity, negative = inhibition [1] was -6.74% and the Potency [2] was > 20.6 µM. For the same compound, the activation [4] was -4.48%.
With `CCCCNc1c(CN)cnc2cc(Cl)ccc12` the activity, negative = inhibition [1] was -10.8% [at 7.69 µM].
In the case of `O=C(Oc1oc(-c2ccco2)nc1C=Nc1ccccc1)c1ccco1`, the activity change, negative = inhibition [3] was -124% (active) and the Potency [2] was > 20.6 µM.
For `COCc1[nH]nc2c1C(c1sccc1C)C(C#N)=C(N)O2` (stereo unspecified), the activity, negative = inhibition [1] was -24.3% and the Potency [2] was > 20.6 µM.
In the case of `CN(Cc1ccccc1)c1ncnc2ccc(Br)cc12`, the activity change, negative = inhibition [3] was -9.63% and the Potency [2] was > 20.6 µM.
In the case of `N#Cc1c2c(c(-c3ccccc3)[nH]c1=O)CCCC2`, the activity change, negative = inhibition [3] was 10.7% and the Potency [2] was > 20.6 µM.
Compound `Cc1cc(NCCNC2=CC(=O)CCC2)nc2ccccc12` has an activity, negative = inhibition [1] of 4.57%.
Work on `O=C(c1ccccc1)C(CCC(CN1CCOCC1)C(=O)c1ccccc1)CN1CCOCC1` (stereo unspecified) yielded an activity, negative = inhibition [1] of -25.4%.
In the case of `COc1ccc(C(=O)CSC2=C(C#N)C3(CCCCC3)C(C#N)=C(N)N2)cc1`, the activity change, negative = inhibition [3] was 14.6% and the Potency [2] was > 20.6 µM.
In the case of `COc1ccccc1C(=O)NC(=Nc1nc2ccccc2o1)NC(=O)c1ccccc1OC`, the activity change, negative = inhibition [3] was -110% (active) and the Potency [2] was > 20.6 µM.
With `CC(=O)c1cc(CN2CCCCC2)cc(OC(C)C)c1` the activity, negative = inhibition [1] was 13.1%.
With `N=c1c2c(-c3ccccc3)c(-c3ccccc3)n(Cc3ccccc3)c2ncn1CCCn1ccnc1` the activity, negative = inhibition [1] was 9.95% and the Potency [2] was > 20.6 µM.
For `NCCN1C(=O)c2ccccc2[C@@]1(O)c1ccc(Cl)cc1`, the activity, negative = inhibition [1] was 2.46% [at 7.69 µM].
In the case of `N#CC1=C(SCC(=O)c2ccc(Cl)cc2)NC2=C(C(=O)CCC2)C1c1ccco1` (stereo unspecified), the activity change, negative = inhibition [3] was -22.4% and the Potency [2] was > 20.6 µM.
With `COc1cccc(-c2nc(NC(C)(C)C)c3ccccc3n2)c1O` the activity, negative = inhibition [1] was -74.9% (active) and the Potency [2] was > 20.6 µM.
For `CC(C)Cc1nc(N2CCN(C(=O)c3ccco3)CC2)c(C#N)c2c1CCC2`, the activity, negative = inhibition [1] was -7.73% and the Potency [2] was > 20.6 µM.
With `O=C(CCN1CCCC1Cc1ccccc1)c1ccc2c(c1)OCCO2` (stereo unspecified) the activity, negative = inhibition [1] was 14.7% and the Potency [2] was > 20.6 µM.
